# PubChem BioAssay (NCATS)
# Inconclusive results are not listed. A number with no mark means an inactive call. Active and inactive are the calls of the source. The call rests on the fitted dose curve; in most records, active means well fitted curve in the direction sought with a large enough effect; inconclusive means small, poorly fitted or top-dose-only effect, or another doubt; inactive means no such curve, though single readings can be large; an effect the other way counts as inactive or inconclusive.
# Assays:
# [1] = BET inhibitor-based combinations targeting novel dependencies in MECOM-rearranged (r) AML: SET-2 cell line (AID 2202231); settings: SET-2 AML cells viability, CellTiter-Glo luminescence, 48 h; viability: active compounds read low, concentration not given here; further: nearly all actives have a fitted effect of over 35% in size; further: potency means the concentration at half of the fitted maximal effect;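 on viability: plate controls were DMSO treated cells for no effect and wells without cells for full effect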
# Procedure, shortened: (§1)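 Each compound was tested at eleven concentrations on cells seeded at 500/well. After two days' incubation, ATP-based luminescence reported viability; responses relative to DMSO and blank wells yielded AUC and cell-line-centred Z-AUC.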
# [2] = BET inhibitor-based combinations targeting novel dependencies in MECOM-rearranged (r) AML: OCI-AML3 cell line (AID 2202232); settings: Potency: OCI-AML3 viability; further: nearly all actives have a fitted effect of over 35% in size; further: potency means the concentration at half of the fitted maximal effect
# Procedure, shortened: as §1
# [3] = BET inhibitor-based combinations targeting novel dependencies in MECOM-rearranged (r) AML: UCSD-AML1 cell line (AID 2202235); further: nearly all actives have a fitted effect of over 40% in size; further: potency means the concentration at half of the fitted maximal effect
# Procedure, shortened: (§2)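 First, 500 cells per well were seeded; next, drugs were pinned as 11-point doses; then plates sat 48 hr in the incubator; finally CellTiter-Glo was added and luminescence read, with AUC and Z-AUC computed.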
# [4] = BET inhibitor-based combinations targeting novel dependencies in MECOM-rearranged (r) AML: AML-191 cell line (AID 2202236; further: nearly all actives have a fitted effect of over 35% in size; further: potency means the concentration at half of the fitted maximal effect)
# Procedure, shortened: as §1
# [5] = BET inhibitor-based combinations targeting novel dependencies in MECOM-rearranged (r) AML: AML-194 cell line (AID 2202237;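 further: plate controls were vehicle wells for no effect and wells without cells for full effect; nearly all actives have a fitted effect of over 40% in size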)
# Procedure, shortened: as §1
# [6] = BET inhibitor-based combinations targeting novel dependencies in MECOM-rearranged (r) AML: MV-4-11 cell line (AID 2202233); further: potency means the concentration at half of the fitted maximal effect; nearly all actives have a fitted effect of over 45% in size
# Procedure, shortened: as §2
# [7] = BET inhibitor-based combinations targeting novel dependencies in MECOM-rearranged (r) AML: HNT-34 cell line (AID 2202234); further: potency means the concentration at half of the fitted maximal effect; nearly all actives have a fitted effect of over 35% in size
# Procedure, shortened: as §2
structure (smiles),measurement,setting,value
Clc1ccc(CCC(Cn2ccnc2)Sc2c(Cl)cccc2Cl)cc1 (stereo not drawn),viability,[1],81.3%
same,Potency,[2],inactive
same,Potency,[3],inactive
same,Potency,[4],inactive
same,Potency,[5],inactive
NC(=O)c1ccc2nc(-c3ccc(C4(N)CCC4)cc3)c(-c3ccccc3)n2n1,viability,[1],98.4%
same,Potency,[6],4.17 µM (active)
CN1C(=O)[C@@H](NC(=O)c2cc(Cc3ccccc3)on2)COc2ccccc21,viability,[1],73.2%
same,Potency,[2],inactive
same,Potency,[3],inactive
same,Potency,[4],inactive
COc1cc2c(NC3CCN(C4CCCCC4)CC3)nc(N3CCCN(C(C)C)CC3)nc2cc1OCCCN1CCCCC1,viability,[1],109%
same,Potency,[6],7.42 µM (active)
c1ccc2c(-c3cnn4cc(-c5ccc(OCCN6CCOCC6)cc5)cnc34)ccnc2c1,Potency,[1],12.9 µM (active)
same,Potency,[6],4.56 µM (active)
Cn1cc(-c2nc(N[C@@H]3CCCC[C@@H]3N)c(F)c3c2C(=O)NC3)cn1,viability,[1],112%
same,Potency,[6],0.148 µM (active)
same,Potency,[7],2.35 µM (active)
O=C(O)c1ccccc1-c1ccc(/C=c2\sc3nc4cc(Br)cnc4n3c2=O)o1,viability,[1],92.3%
same,Potency,[2],inactive
same,Potency,[3],inactive
same,Potency,[4],inactive
same,Potency,[5],inactive
COc1cc2c3c(n(CCCn4ccnc4)c(=O)c2cc1OC)-c1cc2c(cc1C3=O)OCO2,Potency,[1],0.0372 µM (active)
same,Potency,[2],0.0372 µM (active)
same,Potency,[3],0.0209 µM (active)
same,Potency,[4],0.0332 µM (active)
C#C[C@]1(O)CC[C@H]2[C@@H]3[C@H](C)CC4=C(CCC(=O)C4)[C@H]3CC[C@@]21C,viability,[1],111%
same,Potency,[2],16.6 µM (active)
same,Potency,[4],inactive
same,Potency,[5],inactive
CC[C@H](Nc1ncnc2nc[nH]c12)c1oc2ccccc2c(=O)c1-c1cccc(F)c1,viability,[1],93.4%
same,Potency,[6],6.61 µM (active)
